± gives the standard deviation of the averaged measurements.
test system: SW480; experiment: cell viability (CellTiter-Glo) relative to plate median (fraction of plate median); higher = more viable cells; settings: 5 µM; treatment time 24 h; reporter: 7TFP
Method in brief: (§1)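 Two independent replicates were averaged for each reported value. Library compounds were applied at a final 5 µM for 24 h to colorectal cancer cell lines stably expressing lentiviral TCF/Wnt firefly luciferase reporters. Firefly luciferase or CellTiterGlo luminescence from each well was normalised to the plate median.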

| Compound | cell viability |
| --- | --- |
| O=[N+]([O-])c1ccc(O)c([N+](=O)[O-])c1 | 0.905 ± 0.098 |
| Oc1ccc(Cl)cc1 | 0.961 ± 0.04 |
| [N-]=[N+]=CC(=O)OC[C@H](N)C(=O)O | 1.07 ± 0.028 |
| CC(=O)[C@H]1CC[C@H]2[C@@H]3CC[C@H]4C[C@H](O)CC[C@]4(C)[C@H]3CC[C@]12C | 0.99 ± 0.014 |
| CN[C@@H]1C[C@H]2O[C@@](C)([C@@H]1OC)n1c3ccccc3c3c4c(c5c6ccccc6n2c5c31)C(=O)NC4 [Staurosporine] | 1.14 ± 0.035 |
| OCC(O)Cc1ccc2c(c1)OCO2 (stereo not drawn) | 1.02 ± 0.033 |
| CN1CCc2cc3c(cc2C1O)OCO3 (stereo not drawn) | 0.995 ± 0.021 |
| COS(C)(=O)=O | 1.015 ± 0.0071 |
| Oc1cc(Cl)ccc1Oc1ccc(Cl)cc1Cl | 0.954 ± 0.021 |
| CCC(N)C(O)c1ccc(O)c(O)c1 (stereo not drawn) | 1.07 ± 0.057 |
| CC1=C(O)C(=O)C=C2C1=CC=C1[C@@]2(C)CC[C@@]2(C)[C@@H]3C[C@](C)(C(=O)O)CC[C@]3(C)CC[C@]12C | 1 ± 0.012 |
| O=[N+]([O-])O[C@@H]1CO[C@H]2[C@@H]1OC[C@@H]2O | 1.02 ± 0.03 |
| CN[C@@H]1[C@@H](O)[C@@H](O[C@@H]2[C@@H](O)[C@H](O[C@H]3O[C@H](CN)CC[C@H]3N)[C@@H](N)C[C@H]2N)OC[C@]1(C)O.CN[C@@H]1[C@@H](O)[C@@H](O[C@@H]2[C@@H](O)[C@H](O[C@H]3O[C@H]([C@@H](C)N)CC[C@H]3N)[C@@H](N)C[C@H]2N)OC[C@]1(C)O.CN[C@@H]1[C@@H](O)[C@@H](O[C@@H]2[C@@H](O)[C@H](O[C@H]3O[C@H]([C@@H](C)NC)CC[C@H]3N)[C@@H](N)C[C@H]2N)OC[C@]1(C)O | 1.03 ± 0.063 |
| O=c1ccc2c(O)c3ccoc3cc2o1 | 1.02 ± 0.028 |
| C[C@H]1O[C@@H](O[C@H]2[C@@H](O)C[C@H](O[C@H]3[C@@H](O)C[C@H](O[C@H]4CC[C@@]5(C)[C@H](CC[C@@H]6[C@@H]5CC[C@]5(C)[C@@H](C7=CC(=O)OC7)[C@@H](O)C[C@]65O)C4)O[C@@H]3C)O[C@@H]2C)C[C@H](O)[C@@H]1O | 0.765 ± 0.11 |
| C[C@H]1CC[C@]2(NC1)O[C@H]1C[C@H]3[C@@H]4CC[C@H]5C[C@@H](O)CC[C@]5(C)[C@H]4CC[C@]3(C)[C@H]1[C@@H]2C | 0.988 ± 0.06 |
| COC(=O)NC(=S)Nc1ccccc1NC(=S)NC(=O)OC | 0.973 ± 0.0071 |
| CCCC(=O)O[C@@H]1[C@@H](C)[C@@]2(O)[C@@H](C=C(CO)C[C@]3(O)C(=O)C(C)=C[C@@H]23)[C@@H]2C(C)(C)[C@]12OC(=O)CCC | 1.02 ± 0.033 |
| C[C@H](N)[C@H](O)c1ccc(O)c(O)c1 | 1.09 ± 0.17 |
| CCOC(=O)C1C(C=C(C)C)C1(C)C (stereo not drawn) | 0.932 ± 0.05 |
| CCCC(C)C1(CC)C(=O)NC(=O)NC1=O (stereo not drawn) | 0.978 ± 0.0014 |
| CN1[C@@H]2C[C@@H](OC(=O)[C@H](CO)c3ccccc3)C[C@H]1[C@@H]1O[C@@H]12 | 0.99 ± 0.0099 |
| COc1cc2occc2c2oc(=O)ccc12 | 0.95 ± 0.026 |
| CN(C)C(=O)Oc1cc(OC(=O)N(C)C)cc(C(O)CNC(C)(C)C)c1 (stereo not drawn) | 0.961 ± 0.044 |
| O=C(O)CC[N+](=O)[O-] [BOVINOCIDIN (3-nitropropionic acid)] | 0.986 ± 0.02 |
| CC(C)=CCCC1(C)C=Cc2c(O)c3c(c(CC=C(C)C)c2O1)OC12C(=CC4CC1C(C)(C)OC2(C/C=C(/C)C(=O)O)C4O)C3=O (stereo not drawn) | 0.996 ± 0.1 |
| O=C(O)CCC1NCC2CC1CN1CCCCC21 (stereo not drawn) | 0.971 ± 0.023 |
| CC(=O)Oc1c2c(c(CC=C(C)C)c3c1C(=O)C1=C[C@@H]4CC5C(C)(C)OC(C/C=C(\C)C(=O)O)(C4=O)[C@@]15O3)OC(C)(CCC=C(C)C)C=C2 (stereo partly drawn) | 0.913 ± 0.08 |
| NCCCNCCSP(=O)(O)O | 1.06 ± 0.021 |

test system: DLD1; experiment: TCF/Wnt firefly luciferase reporter signal relative to plate median (fraction of plate median); higher = higher Wnt reporter signal; settings: 5 µM; treatment time 24 h; reporter: 7TFP
Method in brief: as §1

| Compound | TCF/Wnt firefly luciferase reporter signal |
| --- | --- |
| O=[N+]([O-])c1ccc(O)c([N+](=O)[O-])c1 | 0.966 ± 0.13 |
| Oc1ccc(Cl)cc1 | 1.03 ± 0.042 |
| [N-]=[N+]=CC(=O)OC[C@H](N)C(=O)O | 0.977 ± 0.047 |
| CC(=O)[C@H]1CC[C@H]2[C@@H]3CC[C@H]4C[C@H](O)CC[C@]4(C)[C@H]3CC[C@]12C | 0.902 ± 0.047 |
| CN[C@@H]1C[C@H]2O[C@@](C)([C@@H]1OC)n1c3ccccc3c3c4c(c5c6ccccc6n2c5c31)C(=O)NC4 [Staurosporine] | 0.583 ± 0.023 |
| OCC(O)Cc1ccc2c(c1)OCO2 (stereo not drawn) | 0.922 ± 0.091 |
| CN1CCc2cc3c(cc2C1O)OCO3 (stereo not drawn) | 0.956 ± 0.037 |
| COS(C)(=O)=O | 0.98 ± 0.14 |
| Oc1cc(Cl)ccc1Oc1ccc(Cl)cc1Cl | 0.983 ± 0.15 |
| CCC(N)C(O)c1ccc(O)c(O)c1 (stereo not drawn) | 1.03 ± 0.22 |
| CC1=C(O)C(=O)C=C2C1=CC=C1[C@@]2(C)CC[C@@]2(C)[C@@H]3C[C@](C)(C(=O)O)CC[C@]3(C)CC[C@]12C | 0.863 ± 0.083 |
| O=[N+]([O-])O[C@@H]1CO[C@H]2[C@@H]1OC[C@@H]2O | 0.989 ± 0.28 |
| CN[C@@H]1[C@@H](O)[C@@H](O[C@@H]2[C@@H](O)[C@H](O[C@H]3O[C@H](CN)CC[C@H]3N)[C@@H](N)C[C@H]2N)OC[C@]1(C)O.CN[C@@H]1[C@@H](O)[C@@H](O[C@@H]2[C@@H](O)[C@H](O[C@H]3O[C@H]([C@@H](C)N)CC[C@H]3N)[C@@H](N)C[C@H]2N)OC[C@]1(C)O.CN[C@@H]1[C@@H](O)[C@@H](O[C@@H]2[C@@H](O)[C@H](O[C@H]3O[C@H]([C@@H](C)NC)CC[C@H]3N)[C@@H](N)C[C@H]2N)OC[C@]1(C)O | 1.03 ± 0.028 |
| O=c1ccc2c(O)c3ccoc3cc2o1 | 0.926 ± 0.037 |
| C[C@H]1O[C@@H](O[C@H]2[C@@H](O)C[C@H](O[C@H]3[C@@H](O)C[C@H](O[C@H]4CC[C@@]5(C)[C@H](CC[C@@H]6[C@@H]5CC[C@]5(C)[C@@H](C7=CC(=O)OC7)[C@@H](O)C[C@]65O)C4)O[C@@H]3C)O[C@@H]2C)C[C@H](O)[C@@H]1O | 0.611 ± 0.61 |
| C[C@H]1CC[C@]2(NC1)O[C@H]1C[C@H]3[C@@H]4CC[C@H]5C[C@@H](O)CC[C@]5(C)[C@H]4CC[C@]3(C)[C@H]1[C@@H]2C | 1.03 ± 0.035 |
| COC(=O)NC(=S)Nc1ccccc1NC(=S)NC(=O)OC | 1.17 ± 0.042 |
| CCCC(=O)O[C@@H]1[C@@H](C)[C@@]2(O)[C@@H](C=C(CO)C[C@]3(O)C(=O)C(C)=C[C@@H]23)[C@@H]2C(C)(C)[C@]12OC(=O)CCC | 1.03 ± 0.1 |
| C[C@H](N)[C@H](O)c1ccc(O)c(O)c1 | 1.004 ± 0.0085 |
| CCOC(=O)C1C(C=C(C)C)C1(C)C (stereo not drawn) | 0.906 ± 0.064 |
| CCCC(C)C1(CC)C(=O)NC(=O)NC1=O (stereo not drawn) | 0.948 ± 0.018 |
| CN1[C@@H]2C[C@@H](OC(=O)[C@H](CO)c3ccccc3)C[C@H]1[C@@H]1O[C@@H]12 | 1.02 ± 0.1 |
| COc1cc2occc2c2oc(=O)ccc12 | 1.06 ± 0.17 |
| CN(C)C(=O)Oc1cc(OC(=O)N(C)C)cc(C(O)CNC(C)(C)C)c1 (stereo not drawn) | 0.911 ± 0.11 |
| O=C(O)CC[N+](=O)[O-] [BOVINOCIDIN (3-nitropropionic acid)] | 1.01 ± 0.042 |
| CC(C)=CCCC1(C)C=Cc2c(O)c3c(c(CC=C(C)C)c2O1)OC12C(=CC4CC1C(C)(C)OC2(C/C=C(/C)C(=O)O)C4O)C3=O (stereo not drawn) | 0.848 ± 0.069 |
| O=C(O)CCC1NCC2CC1CN1CCCCC21 (stereo not drawn) | 1.27 ± 0.28 |
| CC(=O)Oc1c2c(c(CC=C(C)C)c3c1C(=O)C1=C[C@@H]4CC5C(C)(C)OC(C/C=C(\C)C(=O)O)(C4=O)[C@@]15O3)OC(C)(CCC=C(C)C)C=C2 (stereo partly drawn) | 0.706 ± 0.067 |
| NCCCNCCSP(=O)(O)O | 1.1 ± 0.028 |

Source: the supplement of paper PMC6522484
